From PubChem BioAssay (Tox21)
Values joined by “and” are separate entries in the source; they are usually repeats but may differ in a detail not shown here. Equal entries are not always repeated. Results filed as inconclusive are left out. Active and inactive are the calls of the source. Calls come from the whole dose curve; as a rule, active = well fitted cell-killing curve with a large enough effect in the repeat runs; inconclusive = weak or mixed curves, or effect the other way; inactive = no such curve, though single readings can be large or run the other way.

Experiment: Caspase-3/7 induction in CHO-K1 cells by small molecules, qHTS cell viability counter screen (AID 1346979); note: nearly all actives have a fitted effect of over 35% in size
Settings: CellTiter-Fluor fluorescence, 17 h; series mostly up to 92.4 µM; activity change, negative = cytotoxicity: at the top concentration
Description: National Center for Advancing Translational Sciences [NCATS]
NIH Chemical Genomics Center [NCGC]
U.S. Environmental Protection Agency [EPA]
National Institutes of Environmental Health Sciences [NIEHS]
National Toxicology Program [NTP]
U.S. Food and Drug Administration [FDA]
Apoptosis is a process of programmed cell death and plays a central role in the development of multicellular organisms. It is a highly regulated process and induces cell death by activating caspases, which are the members of cysteine aspartic acid-specific protease (caspase) family. Caspases involved in apoptosis are classified by their mechanism of action as initiator caspases (caspase-2, -8, -9 and -10) and executioner caspases (caspase-3, -6, and -7). Inhibition of apoptosis results in number of cancers, autoimmune diseases, inflammatory diseases and viral infection. To identify small molecule compounds that induce apoptosis, a homogeneous, luminescent Caspase-Glo 3/7 assay was used. Wild type CHO-K1 cells were used to screen Tox21 libraries for identifying caspase-3/7 activity inducers. Also cytotoxicity of the compounds was tested in parallel by measuring the cell viability using CellTiter-Fluor assay system in the same wells.
Tox21 Assay Protocol Summary:
CHO-K1 cells were dispensed at 1,500 per well in 5uL of culture medium into white solid bottom 1536-well plates (Corning Life Sciences, Corning, NY) using a Multidrop Combi (Thermo Scientific, Waltham, MA) dispenser. The assay plates were incubated at 37 C and 5% CO2 for 5hr, and then 23nL of compounds dissolved in DMSO and positive control were transferred using a Pintool station (Wako, San Diego, CA). The assay plates were incubated at 37C and 5% CO2 for 17hr. For cytotoxicity read, after 16hr incubation at 37C, 1uL CellTiter-Fluor reagent (Promega Corporation, Madison, WI) was added to each well of the assay plates using Flying Reagent Dispenser (FRD, Aurora Discovery, San Diego, CA). After 1hr incubation at 37C and 5% CO2, the fluorescence signal was quantified using a ViewLux plate reader (PerkinElmer, Shelton, CT).
% is set by controls: 0 for no effect and ±100 for the full control effect; potency is the fitted concentration of half-maximal effect.

| Compound | Potency | activity change, negative = cytotoxicity |
| --- | --- | --- |
| CC(C)N(C(=O)CCl)c1ccccc1 | 24.3 µM (active) and 27.3 µM (active) |  |
| O=S(=O)(NS(=O)(=O)C(F)(F)F)C(F)(F)F | 48.4 µM (active) |  |
| CC(C)[C@@H](Nc1ccc(C(F)(F)F)cc1Cl)C(=O)OC(C#N)c1cccc(Oc2ccccc2)c1 (stereo not given in full) |  | -4.06% (inactive) |
| Cc1ccc2cc3c(ccc4ccccc43)c3c2c1CC3 |  | 2.61% [at 42.5 µM] (inactive) |
| CCC(C)Br (stereo not given) |  | 0.825% (inactive) |
| CC(=O)[O][Pb]([c]1ccccc1)([c]1ccccc1)[c]1ccccc1 | 0.386 µM (active) |  |
| [C-]1=CC=CC1.[Cl][Zr+2][Cl].c1cc[cH-]c1 |  | 2.35% (inactive) |
| CCOP(=O)(OCC)Oc1cc(C)nc(C(C)C)n1 |  | 6.47% (inactive) |
| CCN(CC)Cc1nccn1-c1ccc([N+](=O)[O-])cc1C(=O)c1ccccc1Cl |  | -12.8% [at 42.5 µM] (inactive) |
| Cc1ccc(C)c2ccccc12 |  | 12.4% (inactive) |
| CCCN |  | -1.21% (inactive) |
| COc1ccc2[nH]cc(CCN(C(C)C)C(C)C)c2c1 |  | -7.48% (inactive) |
| CN1C(=O)[C@@H](NC(=O)c2cc3ccccc3[nH]2)N=C(c2ccccc2)c2ccccc21 |  | -2.73% [at 42.5 µM] (inactive) |
| CCN(CC)CCN1C(=O)CN=C(c2ccccc2F)c2cc(Cl)ccc21 |  | 5.56% [at 42.5 µM] (inactive) |
| CCCCN(CCCC)C(=S)[S-].CCCCN(CCCC)C(=S)[S-].[Ni+2] |  | -0.0549% [at 42.5 µM] (inactive) |
| C=CCOC(=O)c1ccccc1N |  | 6.92% (inactive) |
| COc1nc(C)nc(NC(=O)NS(=O)(=O)c2ccccc2Cl)n1 |  | -0.932% (inactive) |
| Oc1ccc(Cl)c(Cl)c1 | 67.5 µM (active) |  |
| c1ccc(N=NNc2ccccc2)cc1 | 56.4 µM (active) |  |
| Brc1cccc(-c2ccccc2)c1 |  | 1.93% (inactive) |

| Compound | Potency | activity change, negative = cytotoxicity |
| --- | --- | --- |
| Clc1c(Cl)c(Cl)c(Cl)c(Cl)c1Cl |  | 0.636% [at 8.39 µM] (inactive) |
| Nc1nc(N)nc(Cl)n1 |  | -1.57% (inactive) |
| COc1c2c(cc3c1OCO3)CCN(C)C2 |  | 6.92% [at 42.5 µM] (inactive) |
| COc1ccc(Cc2nccc3cc(OC)c(OC)cc23)cc1OC | 13.3 µM (active) |  |
| ClSC(Cl)(Cl)Cl |  | 10.7% (inactive) |
| Cc1c([N+](=O)[O-])cc2c(c1[N+](=O)[O-])C(C)(C)CC2(C)C |  | 8.69% (inactive) |
| BrCCCBr |  | 0.24% (inactive) |
| O=S1OCC2C(CO1)C1(Cl)C(Cl)=C(Cl)C2(Cl)C1(Cl)Cl (stereo not given) | 61.2 µM (active) and 68.5 µM (active) |  |
| C[C@]12C/C(=C/O)C(=O)C[C@@H]1CC[C@@H]1[C@@H]2CC[C@@]2(C)[C@H]1CC[C@]2(C)O | 43.7 µM (active) |  |
| [O]=[Cr](=[O])([OH])[O][Cr](=[O])(=[O])[OH] | 7.77 µM (active) and 15.3 µM (active) |  |
| C=Cc1cccc(CCl)c1 |  | 4.29% [at 240 µM] (inactive) |
| CN=C=O |  | -0.624% (inactive) |
| COP(=S)(NC(C)C)Oc1ccc(C)cc1[N+](=O)[O-] (stereo not given) |  | -6.1% (inactive) |
| C1=CCC=C1 |  | 5.69% (inactive) |
| CC1CN1 (stereo not given) |  | 3.47% (inactive) |
| CCNc1nc(NC(C)C(C)C)nc(SC)n1 (stereo not given) |  | -1.76% (inactive) |
| CO/N=C(\C(=O)OC)c1ccccc1CO/N=C(\C)c1cccc(C(F)(F)F)c1 | 0.137 µM (active) |  |
| CN1C2CCC(C)(C)C1CC(OC(=O)C(O)(c1cccs1)c1cccs1)C2 (stereo not given) |  | -4.6% [at 42.5 µM] (inactive) |
| O=C(O)[C@H](O)[C@@H](O)C(=O)O |  | 7.43% (inactive) |
| N#CCCl |  | 5.01% (inactive) |
